Screens: PubChem BioAssay, National Center for Advancing Translational Sciences (NCATS)
In the library only some 13% were active in any assay of this set; here they are far more common.
Shiga inhibitor = A qHTS for Small Molecule Inhibitors of Shiga Toxin. Vero cells, Shiga toxin protein synthesis inhibition reporter. inhibition, % at 38.7 µM. 290,000 tested, 9.2% active. AID 2315, 2010; in the data active = inhibition mostly above about 28%, no sharp cut-off; inactive = mostly below about 43%; also: 0% is about no effect
Cycloheximide cs = Cycloheximide Counterscreen for Small Molecule Inhibitors of Shiga Toxin. cell reporter, cycloheximide protein synthesis inhibition counterscreen. max response, %. 300,000 tested, 12% active; in the data active = max response mostly above about 13%, no sharp cut-off; inactive = mostly below about 14%; also: read at 38.3 µM for the half of the compounds with a filed dose; 0% is about no effect
Lassa entry inh = qHTS for Inhibitors of binding or entry into cells for Lassa Virus | Lassa virus pseudotype entry inhibition, cell reporter | Potency, µM (series often up to 37.9 µM), for the others: at the top dose activity change, negative = inhibition, usual class: inhibitors | 300,000 tested, 1.2% active; calls by dose curve; tested in HEK293 cells; also: potency is read from the fitted curve at half-maximal effect; % is scaled to controls: 0 for no effect and ±100 for the full control effect; nearly all actives have a fitted effect of over 50% in size
Marburg entry inh = qHTS for inhibitors of binding or entry into cells for Marburg Virus; Marburg virus pseudotyped entry inhibition, cell reporter; Potency, µM (titrated, usually from 37.8 µM), for inactives: at the top dose activity change, negative = inhibition, usual class: inhibitors; 300,000 tested, 1.8% active; AID 540276, 2011; calls by dose curve; tested in HEK293 cells; also: potency is read from the fitted curve at half-maximal effect; % is scaled to controls: 0 for no effect and ±100 for the full control effect
HCV inhibitor = qHTS Assay for Inhibitors of Hepatitis C Virus (HCV); Potency, µM (top dose mostly 41.8 µM), for the others: at the highest dose activity change, negative = inhibition, most hits filed as inhibitors; Huh7.5.1 HCVcc-Cre infection, luciferase reporter, 44 h; 340,000 tested, 3.4% active; active = well fitted inhibition curve with a large enough effect; inconclusive = small, poorly fitted or top-dose-only effect, or another doubt; inactive = no such curve, though single readings can be large or run the other way; also: potency is read from the fitted curve at half-maximal effect; % is scaled to controls: 0 for no effect and ±100 for the full control effect
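Infectious HCVcc-Cre (~0.5 moi) was added to cells just after compound, with cells seeded 4 h earlier at 1,000 per well. Luciferase activity after 44 h culture reported infection; substrate was incubated 15 min at room temperature before reading.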
FMDV inh = High Throughput Screening for Foot and Mouth Disease Virus Antivirals | FMDV antiviral cell-based qHTS | Potency, µM (doses to about 57.9 µM), inactives show at the highest dose activity change, negative = inhibition, hits mostly inhibitors | 410,000 tested, 1.2% active; calls by dose curve; tested in HEK293T cells; also: read-out not given here; potency is read from the fitted curve at half-maximal effect; % is scaled to controls: 0 for no effect and ±100 for the full control effect; nearly all actives have a fitted effect of over 45% in size
Numbers without * were called inactive; ! = not active in a repeat; [ ] = dose if it differs, or a comment.

How did Cc1nc([N+](=O)[O-])cn1CC(O)c1ccc(Cl)cc1 (stereo not given) do in these assays?
Shiga inhibitor: 7; Cycloheximide cs: 21; HCV inhibitor: -3%; FMDV inh: -8%

Results for Cc1ccsc1C(=O)NCCC(c1ccccc1)c1ccccc1 ?
Shiga inhibitor: -1; Cycloheximide cs: -3; Lassa entry inh: inconclusive; Marburg entry inh: 13µM*; HCV inhibitor: -10%; FMDV inh: -8%

How did COc1ccc(OC)c(Nc2cc(C)nc3ccc(C)cc23)c1 do in these assays?
Lassa entry inh: inconclusive; Marburg entry inh: inconclusive; HCV inhibitor: 22µM*; FMDV inh: inconclusive

Results for CC(Oc1cccc(Br)c1)C(=O)NNC(=O)c1ccccn1 (stereo not given) ?
HCV inhibitor: 5µM*; FMDV inh: 0%

How did O=C1C2CC=CCC2C(=O)N1c1ccc(NCCc2ccccc2)c([N+](=O)[O-])c1 (stereo not given) do in these assays?
Shiga inhibitor: -4; Cycloheximide cs: -1; Lassa entry inh: -6%; Marburg entry inh: inconclusive; HCV inhibitor: 10%; FMDV inh: 5%

Results for Nc1c(Cl)c(Cl)nc(C(=O)N/N=C/c2ccco2)c1Cl ?
Shiga inhibitor: 9; Cycloheximide cs: -1; HCV inhibitor: 3%; FMDV inh: 9%

What do the screens show for `Cn1/c(=N/NC(=O)c2ccccc2Br)sc2ccccc21`?
Shiga inhibitor: 87*; Cycloheximide cs: 36*; Lassa entry inh: inconclusive; Marburg entry inh: inconclusive; HCV inhibitor: 12%; FMDV inh: 28%

How did CN=c1scc(-c2cccs2)n1/N=C/c1ccccc1O do in these assays?
Shiga inhibitor: -19; Cycloheximide cs: -13; Lassa entry inh: 1.3µM*; Marburg entry inh: 0.28µM*; HCV inhibitor: 13µM*; FMDV inh: 4µM*

Results for COC(=O)c1ccc(CNC(=O)CNc2cc(C(F)(F)F)ccc2N2CCOCC2)cc1 ?
Shiga inhibitor: -21; Cycloheximide cs: -3; Lassa entry inh: 13%; Marburg entry inh: 0%; HCV inhibitor: -6%; FMDV inh: -6%

What do the screens show for `CN1CCN(C2=C(Cl)C(=O)N(c3ccc(Cl)c(Cl)c3)C2=O)CC1`?
Shiga inhibitor: 66; Cycloheximide cs: 23*; Lassa entry inh: 1%; Marburg entry inh: inconclusive; HCV inhibitor: -19%; FMDV inh: 6%

How did COc1ccc(NC(=O)c2cncc(Br)c2)cc1S(=O)(=O)N1CCCCC1 do in these assays?
Shiga inhibitor: 16; Cycloheximide cs: -2; Lassa entry inh: inconclusive; Marburg entry inh: inconclusive; HCV inhibitor: inconclusive; FMDV inh: 20µM*

How did CCOc1cc(/C=N/NC(=O)c2nnn(-c3nonc3N)c2C)ccc1OCc1cccc(F)c1 do in these assays?
Shiga inhibitor: -3; Cycloheximide cs: 3; HCV inhibitor: -1%; FMDV inh: -10%

What do the screens show for `Cc1ccccc1NC(=S)N(Cc1cccnc1)Cc1ccco1`?
Shiga inhibitor: -7; Cycloheximide cs: -2; Lassa entry inh: 3%; Marburg entry inh: 0%; HCV inhibitor: -7%; FMDV inh: -19%

What do the screens show for `O=C(CNC(=O)c1ccco1)N=Nc1c(O)n(CCc2ccccc2)c2ccccc12`?
Shiga inhibitor: 21; Cycloheximide cs: -1; HCV inhibitor: inconclusive; FMDV inh: -24%

What do the screens show for `Cc1ccc(OCc2cc(=O)n3c(-c4ccccc4)csc3n2)cc1`?
Lassa entry inh: 14%[46.1 µM]; Marburg entry inh: -3%[46.1 µM]; FMDV inh: 13%

How did Clc1cc2cccnc2c2ncccc12 do in these assays?
HCV inhibitor: 2.8µM*; FMDV inh: -15%

How did O=S(=O)(c1ccc(NC(=S)NCc2ccco2)cc1)N1CCCCC1 do in these assays?
Shiga inhibitor: 6; Cycloheximide cs: -3; Lassa entry inh: 6%[46.1 µM]; Marburg entry inh: -15%[46.1 µM]; HCV inhibitor: 16%; FMDV inh: -10%

What do the screens show for `Nn1cnc2sc3c(c2c1=O)CCC3`?
Shiga inhibitor: -11; Cycloheximide cs: 1; Lassa entry inh: 1%; Marburg entry inh: 15%; HCV inhibitor: 20%; FMDV inh: -10%

What do the screens show for `CCCc1cc(C(=O)Nc2sc3c(c2C#N)CCC3)no1`?
Shiga inhibitor: 24; Cycloheximide cs: 12; Lassa entry inh: -24%; Marburg entry inh: -19%; HCV inhibitor: -16%; FMDV inh: 10%

Results for CN(C)c1ccc(-c2csc(C(O)(c3ccccc3)C(F)(F)F)n2)cc1 (stereo not given) ?
FMDV inh: 24%

How did O=C(Cn1cc([N+](=O)[O-])cn1)NCc1ccccc1 do in these assays?
Shiga inhibitor: -8; Cycloheximide cs: 2; HCV inhibitor: 7%; FMDV inh: 1%

Results for Brc1ccc(-c2nnc(-c3ccccc3Br)o2)cc1 ?
Shiga inhibitor: 93*; Cycloheximide cs: 82*; Lassa entry inh: inconclusive; Marburg entry inh: inconclusive; HCV inhibitor: 1%; FMDV inh: 61%

How did Cc1nc2cc(NC(=O)N3c4ccccc4CC3C)ccc2o1 (stereo not given) do in these assays?
Shiga inhibitor: 73*; Cycloheximide cs: 42*; Lassa entry inh: -8%; Marburg entry inh: 1%; HCV inhibitor: inconclusive

Results for COc1cccc(NC(=O)Nc2ccc3c(c2)OCO3)c1 ?
Shiga inhibitor: 77*; Cycloheximide cs: 40*; HCV inhibitor: -11%; FMDV inh: 77%

What do the screens show for `COc1ccc(CCN2C(=O)CSC2=Nc2ccc(C)cc2C)cc1OC`?
Shiga inhibitor: -1; Cycloheximide cs: -1; Lassa entry inh: inconclusive; Marburg entry inh: inconclusive; HCV inhibitor: inconclusive; FMDV inh: 13µM*

What do the screens show for `O=C(Nc1cccc(S(=O)(=O)N2CCOCC2)c1)C1CC1`?
HCV inhibitor: 11%; FMDV inh: 2%

Results for CNC(=O)c1c(NC(=O)c2ccc(S(=O)(=O)N3CCCCC3C)cc2)sc2c1CCN(C)C2 (stereo not given) ?
Shiga inhibitor: -5; Cycloheximide cs: -4; HCV inhibitor: -15%; FMDV inh: 28%

How did N/C(=N\OC(=O)CC1CCCCC1)c1cccnc1 do in these assays?
Shiga inhibitor: 14; Cycloheximide cs: 27*; Lassa entry inh: inconclusive; Marburg entry inh: 2%; HCV inhibitor: 12%; FMDV inh: 60%

How did Cc1ccc(S(=O)(=O)CC(=O)N(CCCN(C)C)c2nc3ccc(C)cc3s2)cc1 do in these assays?
Lassa entry inh: inconclusive; Marburg entry inh: inconclusive; HCV inhibitor: -9%; FMDV inh: 20%

What do the screens show for `NC(=O)c1ccc(CSc2nc3ccccc3s2)cc1`?
Shiga inhibitor: 94*; Cycloheximide cs: 48*; Lassa entry inh: inconclusive; Marburg entry inh: inconclusive; HCV inhibitor: 4%; FMDV inh: 8%
